Bioassay records as filed in PubChem BioAssay.
In the library only some 8.6% were active in any assay of this set; here they are far more common.
Lassa entry – blocks Lassa virus binding or cell entry; Lassa virus pseudotyped entry inhibition, cell-based qHTS; Potency, µM (series often up to 49.2 µM), usual class: inhibitors; actives 4.1% (n = 18,000); AID 720533
MARV entry inh – inhibitors of Marburg virus binding or entry into cells | Marburg virus pseudotype entry/binding inhibition, cell-based | Potency, µM (top dose mostly 49.2 µM), hits mostly inhibitors | actives 6.5% (n = 18,000)
A number is an active result; 0 = inactive; ? = inconclusive; - = no result given; ! = a repeat was not active; [ ] = remark or other dose. The call rests on the fitted dose curve; tested in HEK293 cells.

SMILES	Lassa entry	MARV entry inh
NC(=O)c1cc(-c2ccc(F)cc2)cc(-c2ccncc2)c1N	0	?
CC(=O)C1=CN(CCC=Cc2ccccc2)C(=O)NC1c1ccccc1 (stereo not drawn)	0[8.59 µM]	?
O[C@H]1CN(Cc2cccs2)[C@@H](c2ccccc2)C[C@H]1n1cc(-c2ccc(F)cc2)nn1	0	0
C=C1C(=O)O[C@H]2[C@H]1CC/C(C)=C\CC[C@@]1(C)O[C@@H]21	7.94µM	14.1µM
Cc1cnc(C)c(-c2ccc(F)c3c2OC(CNC(=O)/C=C/c2cccs2)C3)n1 (stereo not drawn)	?	0
CN1CCN(CCCN2c3ccccc3Sc3ccc(Cl)cc32)CC1	20µM!	10µM
OCCN1CCN(CC/C=C2/c3ccccc3Sc3ccc(C(F)(F)F)cc32)CC1	13µM	5.6µM
C[C@@H](COc1ccccc1)N(CCCl)Cc1ccccc1	0	0
CC(=O)c1ccc2c(c1)N(CCCN1CCN(CCO)CC1)c1ccccc1S2	28µM	10µM
CC1OC(=O)C(C(C)C)NC(=O)C(C(C)C)OC(=O)C(C(C)C)NC(=O)C(C)OC(=O)C(C(C)C)NC(=O)C(C(C)C)OC(=O)C(C(C)C)NC(=O)C(C)OC(=O)C(C(C)C)NC(=O)C(C(C)C)OC(=O)C(C(C)C)NC1=O (stereo not drawn)	0.13µM	89µM
CC[C@H]1OC(=O)C[C@@H](O)[C@H](C)[C@@H](O[C@@H]2O[C@H](C)[C@@H](O)[C@H](N(C)C)[C@H]2O)[C@@H](CCN2C[C@H](C)C[C@H](C)C2)C[C@@H](C)C(=O)/C=C/C(C)=C/[C@@H]1CO[C@@H]1O[C@H](C)[C@@H](O)[C@@H](OC)[C@H]1OC	0	?
Cc1c(-c2ccc(O)cc2)nn(-c2ccc(O)cc2)c1-c1ccc(OCCN2CCCCC2)cc1	32µM	4µM
C#CCCCON=C1C[C@@H](O)[C@H](O)[C@H]2[C@@H]3C(=O)N(C[C@@H]4CCCO4)C(=O)[C@@H]3CC[C@H]12	?	0[8.59 µM]
C[C@@H]1N[S+](=O)([O-])c2cccc(Cl)c2O[C@H]1c1ccccc1	?	0
CC[C@H](C)[C@@H](C(=O)OC)N1Cc2ccccc2Oc2cc(Br)ccc2S1(=O)=O	0	0
CCCNC[C@H](O)COc1ccccc1C(=O)CCc1ccccc1	0	8.9µM
CN(C)CC/C=C1\c2ccccc2COc2ccccc21	0	10µM
O=C(O)CCC(=O)c1ccc(-c2ccccc2)cc1	0	0.1µM!
C[C@@H](C(=O)OC1C[C@H]2CC[C@@H](C1)N2C)c1ccc(Br)cc1 (stereo partly drawn)	0	?
CCOC(=O)C1=C(N)Oc2ccc(Br)cc2[C@@H]1[C@@H](C#N)C(=O)OCC	20µM	0
Oc1ccc2c3c1O[C@H]1c4[nH]c5ccccc5c4C[C@@]4(O)C(C2)N(CC2CC2)CCC314 (stereo partly drawn)	?	12.6µM
CC(CCN1CCCc2nc(C)c(C)cc21)=NO[C@H](C)c1cn([C@@H]2COC[C@@H]2O)nn1	-	0[8.59 µM]
[O-][n+]1ccccc1SSc1cccc[n+]1[O-]	3.98µM	6.31µM
COC(=O)C1=C(C)C(=O)[C@]2(O)c3ccccc3N(C)[C@]12C	0[8.59 µM]	0[8.59 µM]
COc1cc(NCCCC(C)N)c2ncccc2c1 (stereo not drawn)	10µM	8.9µM
SMILES	Lassa entry	MARV entry inh
COc1ccc(Nc2ncc(-c3ccccc3)o2)cc1OC	-	0
COC(=O)C1=C(C(=O)OC)[C@@H]2N(C)c3ccccc3[C@@]23CCC(=O)N(Cc2ccco2)C3=N1	-	0[8.59 µM]
CC(C)C[C@H](NC(=O)[C@H](CC(C)C)NC(=O)[C@H](Cc1ccccc1)NC(=O)[C@@H](N)CO)C(=O)N[C@@H](CCCN=C(N)N)C(=O)N[C@@H](CC(N)=O)C(=O)O	0	0
CCN1C(=NCc2cccc(Cl)c2)NC(c2cccc(C(F)(F)F)c2)C(C(=O)OC)=C1C (stereo not drawn)	?	0[8.59 µM]
COc1ccc2c(c1OC)C(=O)O[C@@H]2[C@H]1c2c(cc3c(c2OC)OCO3)CCN1C	0	?
Cc1cc(O)cc(C)c1C=Cc1cncc(-c2nn[nH]n2)c1	0	0
CCC(=O)OC1CCC2C3CCc4cc(O)ccc4C3CC[C@]12C (stereo partly drawn)	158µM	0.001µM
COCCN1C(=NCCc2cccnc2)NC(c2ccccc2)C(C(=O)OC)=C1C (stereo not drawn)	?	0[8.59 µM]
COC(=O)C1=C(C)NC(C)=C(C(=O)OCC(C)=O)C1c1ccccc1[N+](=O)[O-] (stereo not drawn)	?	0
c1ccc(COC[C@H]2CO2)cc1	0	0
CC=COC(=O)N[C@@H](c1ccccc1)[C@]1(C(=O)OCC)CCCC1=O	0[8.59 µM]	0[8.59 µM]
Oc1c(Cl)cc(Cl)c2cccnc12	?	12.6µM
CN(C)CCC=C1c2ccccc2C=Cc2ccccc21	31.6µM!	11.2µM
COc1cccc(CO[C@H]2C=C[C@@H](c3ccccc3)O[C@H]2CO)c1	0[8.59 µM]	0[8.59 µM]
C=COC[C@H]1CN2[C@H](c3ccc(Br)cc3)[C@H](C)CC[C@H]2C(=O)O1	0[8.59 µM]	0[8.59 µM]
COC(=O)CC=C[C@@H](C)[C@@H](C=NOC[C@@H](O)COCc1ccco1)OC	0[8.59 µM]	0[8.59 µM]
CCOC(=O)C1=C(C)NC(C)=C(C(=O)OC)C1c1cccc(Cl)c1Cl (stereo not drawn)	0	0
C#C[C@]1(OC(C)=O)CC[C@H]2[C@@H]3CCC4=C/C(=N/O)CC[C@@H]4[C@H]3CC[C@@]21CC	28.2µM	0
C=CC[C@@H]1C=C[C@@H](Oc2ccc(OC)cc2)[C@H](COC(=O)c2ccc(Br)cc2)O1	0[8.59 µM]	0[8.59 µM]
O=C(O)Cc1ccc(O)c(O)c1	0	0
C[C@]12C[C@@](C)(C=C1C=Cc1ccccc1)C(=O)C[C@H]2c1ccccc1	0[8.59 µM]	0[8.59 µM]
C[C@@H]1C[C@H]2[C@@H]3CCC4=CC(=O)C=C[C@]4(C)[C@@]3(F)[C@@H](O)C[C@]2(C)[C@@]1(O)C(=O)COC(=O)c1cccc(S(=O)(=O)O)c1	0	0
CC(=O)C1=C(C)N(Cc2ccccc2)C(=O)NC1c1cccc(C(F)(F)F)c1 (stereo not drawn)	0[8.59 µM]	0[8.59 µM]
Cc1ccc(S(=O)(=O)NCl)cc1	0	0
OC[C@H]1OC([S-])[C@H](O)[C@@H](O)[C@@H]1O.[Au+] (stereo partly drawn)	0	0
SMILES	Lassa entry	MARV entry inh
Oc1cc(-c2nc3ccccc3s2)cc2c1OCCN(Cc1cccn1-c1nccs1)C2	0	0
C[C@@H]1CC[C@H]2C(=O)N(Cc3ccccc3)C[C@@H](O)CN2[C@@H]1c1cccc(Br)c1	-	0[8.59 µM]
CCN1C(=O)NC(c2cccc(F)c2)C(C(=O)OC)=C1C (stereo not drawn)	0[8.59 µM]	0[8.59 µM]
CCc1cc(C(=O)NCC2Cc3cc(C)cc(-c4cc(C(C)=O)ccc4F)c3O2)n(C)n1 (stereo not drawn)	0	0
C=CCN1c2ccccc2[C@]23CCC(=O)N(CC(=O)OC)C2=NC(C(=O)OC)=C(C(=O)OC)[C@H]13	0[8.59 µM]	0[8.59 µM]
COc1cc(C=C2CCC/C(=C\c3ccc(O)c(OC)c3)C2=O)ccc1O	32µM	?
COc1cc(N2CCN(C(C)C)CC2)ccc1Nc1nc(Nc2ccc(F)cc2C(N)=O)c2cc[nH]c2n1	?	14µM
O=S1(=O)c2cc(Cl)ccc2Oc2ccccc2CN1Cc1cccc(F)c1	0	?
CC(=O)OC[C@H]1O[C@@H](ON=C(C)CCN2CCCCc3nc(C)c(C)cc32)[C@H](OC(C)=O)[C@@H](OC(C)=O)[C@H]1OC(C)=O	0[8.59 µM]	0[8.59 µM]
CN(C)CC/C=C1/c2ccccc2COc2ccccc21	0	?
OCCN1CCN(CC/C=C2/c3ccccc3Sc3ccc(Cl)cc32)CC1	0	?
